Laboratory results: article PMC5540273 (PLoS ONE, 2017)

Legend:
Conditions in all cases: concentration: 1 μM, replicates: in singlicate; n = 1
[1] = test system: PIK3CD
[2] = test system: PIK3CG
[3] = test system: T1, PIK4CB
T1 construct: gene PI4KB

[4] = test system: PIKFYVE
[5] = test system: PIM1
[6] = test system: PIM2
[7] = test system: PIM3
[8] = test system: PIP5K1A
[9] = test system: PIP5K1C
[10] = test system: PIP5K2B
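Also: KINOMEscan kinase panel screen.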

Compound | %Inh [1] | %Inh [2] | %Inh [3] | %Inh [4] | %Inh [5] | %Inh [6] | %Inh [7] | %Inh [8] | %Inh [9] | %Inh [10]
O=C(CCO)NCCn1ccc2ncnc(Nc3ccc(Oc4cccc(C(F)(F)F)c4)c(Cl)c3)c21 | 0% | 0% | 0% | 34% | 0% | 0% | 0% | 0% | 41% | 5%
CS(=O)(=O)CCNCc1ccc(-c2ccc3ncnc(Nc4ccc(OCc5ccccc5)c(Cl)c4)c3c2)o1.Cl [GW574783] | 0% | 0% | 8% | 23% | 0% | 5% | 0% | 32% | 62% | 0%
Clc1ccc(-c2cc(-c3c[nH]nc3-c3ccccn3)ccn2)cc1 [GW681251] | 0% | 0% | 4% | 0% | 0% | 30% | 0% | 16% | 79% | 22%
COc1ccc(NC(=O)c2ccc(-c3cc(-c4nnc(C)o4)ccc3C)cc2)cc1 [GW595885] | 0% | 0% | 0% | 13% | 0% | 0% | 0% | 7% | 1% | 10%
COc1ccc(Nc2nccc(N3CCC(NC(=O)c4cccc(NC(C)=O)c4)C3)n2)cc1 (stereo not drawn) [GSK1379732] | 0% | 0% | 0% | 0% | 0% | 0% | 0% | 49% | 70% | 12%
Fc1ccc(-c2ncn(CCCNCc3ccccc3)c2-c2ccncc2)cc1 | 3% | 4% | 24% | 2% | 10% | 23% | 28% | 0% | 0% | 12%
FC(F)(F)c1ccc(-c2nn3ncccc3c2-c2ccnc(Nc3cccc(C(F)(F)F)c3)n2)cc1 [GW828205] | 0% | 0% | 0% | 0% | 12% | 17% | 32% | 53% | 0% | 0%
Cl.O=S(=O)(c1cccc(F)c1)c1ccc(Nc2ncnc3cc(Br)sc23)cc1Cl [GSK306886] | 21% | 5% | 6% | 0% | 14% | 0% | 0% | 9% | 70% | 3%
COc1cc2c(Nc3cccc(NC(=O)c4ccccc4)c3)ncnc2cc1OCCCN1CCOCC1 [GSK223810] | 0% | 0% | 0% | 0% | 0% | 0% | 5% | 0% | 26% | 2%
O=C(c1ccc(-c2cc(-c3c[nH]nc3-c3ccccn3)ccn2)cc1)N1CCCC1 [GW792479] | 0% | 0% | 4% | 19% | 100% | 21% | 8% | 0% | 14% | 0%
CCCc1ccc(S(=O)(=O)NC2CCN(c3ccnc(Nc4ccc(OC)cc4)n3)C2)cc1 (stereo not drawn) [GSK1379737] | 0% | 0% | 0% | 0% | 0% | 0% | 0% | 52% | 56% | 22%
Cl.c1ccc(Cn2ccc3cc(Nc4ncnc5ccccc45)ccc32)cc1 [GW275568] | 0% | 21% | 24% | 0% | 27% | 1% | 23% | 0% | 34% | 6%
C[C@H]1CC[C@@H](C(=O)Nc2ccccc2)CN1c1cc(-c2ccc3c(N)n[nH]c3c2)nc(N)n1 [GSK2283293] | 0% | 0% | 0% | 0% | 13% | 0% | 0% | 0% | 19% | 24%
Nc1nc(-c2ccc3c(N)n[nH]c3c2)cc(N2CCCCC2)n1 [GSK2228768] | 0% | 0% | 0% | 0% | 0% | 0% | 0% | 0% | 31% | 4%
CSc1nn2c(=O)cc(N3CCOCC3)nc2n1Cc1cccc(Cl)c1Cl [GSK2347225] | 85% | 56% | 0% | 37% | 8% | 0% | 0% | 0% | 27% | 4%
COc1ccc(NC(=O)Nc2ccc(C)c(-c3ccc(C(=O)Nc4ccncc4)cc3)c2)cc1 [GSK1398475] | 0% | 0% | 0% | 0% | 0% | 0% | 3% | 0% | 17% | 0%
COC(=O)c1cccc(NC(=O)NCCNc2ccnc(Nc3ccc(F)cc3)n2)c1 [GSK1379883] | 0% | 8% | 0% | 1% | 0% | 0% | 0% | 34% | 56% | 5%

Compound | %Inh [1] | %Inh [2] | %Inh [3] | %Inh [4] | %Inh [5] | %Inh [6] | %Inh [7] | %Inh [8] | %Inh [9] | %Inh [10]
CS(=O)(=O)CCNCc1nc(-c2ccc3ncnc(Nc4ccc(OCc5cccc(F)c5)c(Cl)c4)c3c2)cs1.Cl [GW583340] | 29% | 0% | 26% | 0% | 20% | 0% | 8% | 1% | 38% | 0%
c1ccc(-c2ccc3c(-c4ccnc(Nc5ccc6c(c5)OCCO6)n4)cnn3n2)cc1 [GW818941] | 0% | 0% | 0% | 0% | 9% | 0% | 17% | 0% | 0% | 1%
COc1cc2ncnc(Nc3ccc(OCc4ccccc4Br)c(Cl)c3)c2cc1OC.Cl [GI261590] | 0% | 0% | 0% | 28% | 0% | 0% | 15% | 34% | 56% | 11%
Cn1ccc2ncnc(Nc3ccc(Oc4cccc(Cl)c4)c(Cl)c3)c21 | 8% | 8% | 0% | 0% | 8% | 17% | 22% | 0% | 0% | 54%
Cc1cc(N2CCC(NS(=O)(=O)c3ccc(F)cc3)CC2)nc(Nc2cccc(C#N)c2)n1.O=C(O)C(F)(F)F [GSK1653537] | 0% | 15% | 10% | 0% | 25% | 9% | 0% | 0% | 0% | 6%
CC(=O)Nc1n[nH]c2ncc(-c3ccccc3)cc12 [SB-548492] | 0% | 26% | 44% | 0% | 7% | 0% | 14% | 10% | 0% | 8%
Fc1cccc(COc2ccc(Nc3ncnc4sc(-c5ccc[nH]5)cc34)cc2Cl)c1 [GW707818] | 0% | 0% | 0% | 0% | 20% | 0% | 14% | 29% | 46% | 0%
CCc1nc(-c2cccc(C)c2)c(-c2ccnc(NC(=O)c3ccccc3)c2)s1 | 44% | 0% | 62% | 1% | 0% | 0% | 0% | 15% | 0% | 64%
Clc1cccc(-c2nc(Nc3ccncc3)c3ccccc3n2)c1 [GW873004] | 0% | 0% | 0% | 61% | 4% | 11% | 0% | 22% | 33% | 0%
Cc1ccc(NC(=O)c2cccc(C#N)c2)cc1-c1ccc(C(=O)Nc2ccncc2)cc1 [GSK1398463] | 1% | 0% | 11% | 0% | 9% | 0% | 0% | 0% | 38% | 23%
N#Cc1ccc(Oc2ccc(Nc3ncnc4cc[nH]c34)cc2Cl)cc1 | 36% | 0% | 0% | 7% | 20% | 6% | 29% | 0% | 0% | 11%
Cl.Fc1ccccc1COc1ccc(Nc2ncnc3ccc(-c4nnc(C(F)(F)F)o4)cc23)cc1Cl [GW424170] | 0% | 0% | 0% | 0% | 0% | 0% | 0% | 66% | 36% | 7%
Nc1nc(-c2cccnc2)c(-c2ccnc3ccccc23)s1 [GW684083] | 0% | 0% | 0% | 12% | 0% | 0% | 0% | 25% | 58% | 0%
Nc1n[nH]c2nnc(-c3ccccc3)cc12 [SB-517389] | 0% | 0% | 8% | 0% | 8% | 0% | 0% | 0% | 0% | 18%
Oc1ccc2ncnc(Nc3ccc(OCc4ccccc4)cc3)c2c1 [GI262866] | 5% | 0% | 1% | 0% | 0% | 0% | 33% | 0% | 19% | 19%
CCc1nc(-c2cccc(N(C)S(=O)(=O)c3ccccc3)c2)c(-c2ccnc(Nc3ccc(N4CCN(C(C)=O)CC4)nc3)n2)s1 [GSK1645895] | 0% | 4% | 10% | 0% | 17% | 0% | 11% | 0% | 0% | 0%
